# Results published in PubChem BioAssay AID1479144 (National Center for Advancing Translational Sciences (NCATS), 2020).
# Inconclusive results are not listed. Calls of active or inactive are those of the source. Calls come from the whole dose curve.
# Test: Confirmatory qHTS for Vero E6 cytotoxicity: counterscreen for inhibitors of SARS-S pseudo-typed particle cell entry
# Details: cell viability; series mostly up to 57.1 µM; activity change, negative = cytotoxicity: at the top concentration
Compound,"activity change, negative = cytotoxicity",Potency
C/C=C(/C)C(=O)O[C@H]1C(C)=CC23C(=O)C(C=C(CO)[C@@H](O)[C@]12O)[C@H]1[C@@H](C[C@H]3C)C1(C)C (stereo partly drawn),3.6% (inactive),–
CC(CN(C)C)CN1c2ccccc2CCc2ccccc21 (stereo not drawn),-18.4% (inactive),–
N=C(N)c1ccc(OCCCCCOc2ccc(C(=N)N)cc2)cc1,–,21.5 µM (active)
Cc1cn([C@H]2C[C@H](N=[N+]=[N-])[C@@H](CO)O2)c(=O)[nH]c1=O,-4.49% (inactive),–
C=CC(=O)Nc1cc(Nc2nccc(-c3cn(C)c4ccccc34)n2)c(OC)cc1N(C)CCN(C)C,–,13.6 µM (active)
CN1CCCCC1CCN1c2ccccc2Sc2ccc(S(C)=O)cc21 (stereo not drawn),-13.1% (inactive),–
O=C(Nc1ccc([N+](=O)[O-])cc1Cl)c1cc(Cl)ccc1O,–,0.857 µM (active)
CC(=O)Oc1ccccc1C(=O)Nc1ncc([N+](=O)[O-])s1,–,9.61 µM (active)
C[n+]1c2cc(N)ccc2cc2ccc(N)cc21 (tested in a mixture with another compound),–,10.8 µM (active)
COc1ccc(Cc2nccc3cc(OC)c(OC)cc23)cc1OC,-9.35% (inactive),–
COc1cc(NS(C)(=O)=O)ccc1Nc1c2ccccc2nc2ccccc12,–,12.1 µM (active)
CN(C)CCC=C1c2ccccc2C(C)(C)c2ccccc21,0% (inactive),–
COc1cc2c(cc1Cc1cccc(Cl)c1F)c(=O)c(C(=O)O)cn2[C@H](CO)C(C)C,0% (inactive),–
COc1cc2nccc(Oc3ccc(NC(=O)NC4CC4)c(Cl)c3)c2cc1C(N)=O,3.84% (inactive),–
CCCN1C[C@H](C)[C@@H](O)[C@](C)(O)[C@@H](CC)OC(=O)[C@H](C)[C@@H](O[C@H]2C[C@@](C)(OC)[C@@H](O)[C@H](C)O2)C(C)[C@@H](O[C@@H]2O[C@H](C)C[C@H](N(C)C)[C@H]2O)[C@](C)(O)C[C@H]1C (stereo partly drawn),-15.3% (inactive),–
CNCCCC12CCC(c3ccccc31)c1ccccc12,-14.6% (inactive),–
CC[C@H](C)C(=O)O[C@H]1C[C@@H](C)C=C2C=C[C@H](C)[C@H](CC[C@@H]3C[C@@H](O)CC(=O)O3)[C@H]21,–,9.61 µM (active)

Compound,"activity change, negative = cytotoxicity",Potency
CC[C@@]1(O)C(=O)OCc2c1cc1n(c2=O)Cc2c-1nc1ccccc1c2/C=N/OC(C)(C)C,–,17.1 µM (active)
CCCCCCCCCCCC[n+]1ccc2ccccc2c1,–,3.83 µM (active)
COc1cc(N)c(Cl)cc1C(=O)NC1CCN(CCCOc2ccc(F)cc2)CC1OC (stereo not drawn),4.05% (inactive),–
C[C@H]1[C@H](OC(=O)CCC(=O)O)O[C@@H]2O[C@@]3(C)CC[C@H]4[C@H](C)CC[C@@H]1[C@@]24OO3,-12.5% (inactive),–
CC[C@@]1(O)C(=O)OCc2c1cc1n(c2=O)Cc2cc3c([N+](=O)[O-])cccc3nc2-1,–,3.93 µM (active)
O=c1ccc2ccccc2o1,0% (inactive),–
CCCCCCCCCCCCOCCOCCOCCOCCOCCOCCOCCOCCOCCO,-16.9% (inactive),–
CCCCCCOC(=O)NC(=N)c1ccc(NCc2nc3cc(C(=O)N(CCC(=O)OCC)c4ccccn4)ccc3n2C)cc1,0% (inactive),–
CN(C/C=C/c1ccccc1)Cc1cccc2ccccc12,-9.07% (inactive),–
Nc1ccn([C@@H]2O[C@H](CO)[C@@H](O)C2(F)F)c(=O)n1,0% (inactive),–
CC(C)(C)NC(=O)[C@H]1CC[C@H]2[C@@H]3CC[C@H]4NC(=O)C=C[C@]4(C)[C@H]3CC[C@]12C,0.628% (inactive),–
CCn1cc(C(=O)O)c(=O)c2cc(F)c(N3CCNC(C)C3)c(F)c21 (stereo not drawn),-17.7% (inactive),–
OCCN1CCN(CC/C=C2/c3ccccc3Sc3ccc(C(F)(F)F)cc32)CC1,-23.7% (inactive),–
CCCCCCCCCCCCCC[n+]1ccc(C)cc1,–,4.29 µM (active)
O=C(O)c1cc(O)c2c(c1)[C@H]([C@H]1c3cc(C(=O)O)cc(O)c3C(=O)c3c(O[C@@H]4O[C@H](CO)[C@@H](O)[C@H](O)[C@H]4O)cccc31)c1cccc(O[C@@H]3O[C@H](CO)[C@@H](O)[C@H](O)[C@H]3O)c1C2=O,3.1% [at 33 µM] (inactive),–
CN1CCC(=C2c3ccccc3CCc3sccc32)CC1,1.55% (inactive),–
